Experiment [1] is described as follows: Nuclear factor erythroid 2-related factor 2/antioxidant responsive element (Nrf2/ARE) small molecule agonists: qHTS cell viability counter screen in human keratinocytes (AID 1919968; active = well fitted cell-killing curve with a large enough effect in the repeat runs; note: nearly all actives have a fitted effect of over 55% in size; note: potency is the fitted concentration of half-maximal effect). The essentials: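 CellTiter-Fluor fluorescence, read 1 h after reagent, gave viability in the same wells as the ARE-luciferase assay. KeratinoSens cells (1,500/well) had 23 h compound exposure at 37 C/5% CO2 following 5 h plating.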
(In general: In qHTS, concentration-response curves come from the screen itself.)

Experiment [2] can be described thus: Nuclear factor erythroid 2-related factor 2/antioxidant responsive element (Nrf2/ARE) small molecule agonists: luciferase reporter gene qHTS assay in human keratinocytes (AID 1919969). Note: nearly all actives have a fitted effect of over 35% in size. On the technique in general: In a reporter assay the amount or activity of a reporter protein is the signal.
Experiment [3] deals with Gonadotropin-releasing hormone receptor (Homo sapiens) (UniProt P30968). Put plainly: Human gonadotropin-releasing hormone receptor (GnRHR) small molecule agonists, calcium flux assay in GnRHR-HEK293 cells (AID 1920063). Note: nearly all actives have a fitted effect of over 35% in size. Put shortly:
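Agonist mode: compounds at 15 concentrations, in triplicate, went onto calcium dye-loaded GnRHR-HEK293 cells. Intracellular calcium was then followed as 480/540 nm fluorescence at 1 s intervals over 3 min.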
Background: Calcium flux is commonly read through the fluorescence of an indicator in the cells.

The nature of experiment [4]: G protein-coupled receptor (GPCR) small molecule agonists, calcium flux assay: HEK293 wild type cell line counter screen (AID 1920065). Put shortly: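 Calcium flux counter screen: compound added in agonist mode at 15 concentrations in triplicate to dye-loaded parental HEK293 cells. Fluorescence (480/540) read kinetically for 3 min; ATP served as positive control.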
Experiment [5] in a line: p53 small molecule agonists, cell-based qHTS assay with human liver microsomes: qHTS cell viability counter screen (AID 1963579). Note: nearly all actives have a fitted effect of over 45% in size. Note: potency is the fitted concentration of half-maximal effect. The essentials:
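p53RE-bla cells, 4,000/well, dosed 5 hours after plating, with human liver microsomes (0.5 mg/mL final) plus NADPH (0.5 mg/mL final), 16 hours at 37 C. Viability read as CellTiter-Glo luminescence after 30 min at room temperature.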

Experiment [6] in a line: p53 small molecule agonists, cell-based qHTS assay with rat liver microsomes: qHTS cell viability counter screen (AID 1963580). Note: nearly all actives have a fitted effect of over 45% in size. The essentials:
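Cytotoxicity counter screen: intracellular ATP read by CellTiter-Glo luminescence in the p53 reporter wells. HCT-116 p53RE-bla cells were treated for 16 h at 37 C alongside rat liver microsomes and NADPH, each 0.5 mg/mL final.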

Experiment [7] has as its target 5-hydroxytryptamine receptor 2A (Homo sapiens) (UniProt P28223). Put plainly: 5-hydroxytryptamine receptor 2A (HTR2A) small molecule antagonists, cell-based qHTS assay (AID 1963586). Note: nearly all actives have a fitted effect of over 45% in size. Note: potency is the fitted concentration of half-maximal effect. The essentials:
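CHO cells stably expressing human HTR2A were plated for 18 h at 37 C, then loaded with calcium dye for 1 h. Compounds were preincubated 5 min at room temperature before DOI (4 nM solution) was added. Kinetic fluorescence was read for 3 min.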

Experiment [8] has the same target. Put plainly: 5-hydroxytryptamine receptor 2A (HTR2A) small molecule agonists, cell-based qHTS assay (AID 1963587). Note: nearly all actives have a fitted effect of over 30% in size. Note: potency is the fitted concentration of half-maximal effect. Put shortly:
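Kinetic calcium-flux fluorescence (2 min, 1 sec intervals) after compound addition in agonist mode. HTR2A-CHO cells were cultured 18 h, then dye-loaded 1 h at 37 C.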

The target in experiment [9] is Muscarinic acetylcholine receptor M1 (Homo sapiens) (UniProt P11229). Put plainly: Cholinergic receptor muscarinic 1 (CHRM1) small molecule antagonists, cell-based qHTS assay (AID 1963588). Note: nearly all actives have a fitted effect of over 40% in size. Put shortly:
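Compounds were tested at 15 concentrations in three independent runs. Dye-loaded CHRM1-CHO cells were exposed 5 min at room temperature before stimulation by acetylcholine added at 50nM. Intracellular calcium was read kinetically on FDSS for 3 min.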

Experiment [10] shares this target. Briefly: Cholinergic receptor muscarinic 1 (CHRM1) small molecule agonists, cell-based qHTS assay (AID 1963589). Note: nearly all actives have a fitted effect of over 35% in size. Note: potency is the fitted concentration of half-maximal effect. The essentials:
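Agonist-mode calcium-flux screen: compounds at 15 concentrations, three independent runs, were pin-transferred onto dye-loaded human CHRM1-CHO cells. Fluorescence was then recorded kinetically every second over minutes.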

The nature of experiment [11]: cAMP Responsive Elements (CRE) small molecule agonists, cell-based qHTS assay (AID 1963590). Put shortly: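 Agonist mode: compound added to CRE-bla HEK 293T cells (2,000/well, 18 h after plating) for 3 h at 37 C/5% CO2. Reporter activity detected via FRET beta-lactamase substrate, 2 h room-temperature loading.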
Experiment [12] addresses Beta-2 adrenergic receptor (Homo sapiens) (UniProt P07550). Briefly: Adrenergic beta2 receptor (ADRB2) small molecule antagonists, cell-based qHTS assay (AID 1963592). Note: series mostly up to about 92 µM; nearly all actives have a fitted effect of over 50% in size. Put shortly: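 Assay format: CHO-ADRB2 cells, 18-20hr seeding at 37C/5% CO2, then compound plus 1nM isoproterenol agonist mix for 0.5hr RT. Homogeneous time-resolved fluorescence cAMP detection after 1hr, expressed as 665/615 nm ratio.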

The target is the same in experiment [13]. Put plainly: Adrenergic beta2 receptor (ADRB2) small molecule agonists, cell-based qHTS assay (AID 1963593).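 Note: CHO cells stably overexpressing human ADRB2.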 The essentials: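 CHO cells stably over-expressing ADRB2 were plated overnight at 37C, then dosed with compounds plus a stimulation mix containing 100uM IBMX and 25uM Ro-20-1724 for 0.5hr at room temperature. cAMP was measured by HTRF competition, 1hr.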

The target of experiment [14] is D(2) dopamine receptor (Homo sapiens) (UniProt P14416). Put plainly: Dopamine D2 receptor (DRD2) small molecule agonists, cell-based qHTS assay (AID 1963594). Note: nearly all actives have a fitted effect of over 35% in size. Put shortly: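 cAMP accumulation in DRD2-HEK293 cells measured by HTRF after 1 h detection; compounds added 10 min before NKH477 (200nM […]) forskolin-analogue stimulation, 30 min at room temperature, with Ro20-1724 present at 0.1 mM final.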

Experiment [15] has the same target. Put plainly: Dopamine D2 receptor (DRD2) small molecule antagonists, cell-based qHTS assay (AID 1963595; active = well fitted inhibition curve with a large enough effect in the signal ratio in the repeat runs, with a control signal flat; the % refers to the signal ratio; note: potency is the fitted concentration of half-maximal effect). Put shortly: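 Cells were plated and grown for 24 h at 37 °C. Ro20-1724 (0.1 mM final) went in first, then compound for 10 min. NKH477 (200 nM) with quinpirole (12 nM) followed for 30 min at RT, then HTRF detection reagents for 1 h.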
The nature of experiment [16]: p53 small molecule agonists, cell-based qHTS assay with rat liver microsomes (AID 1963578). The essentials: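 p53RE-bla cells, 4,000/well, pre-incubated 5 h, then given compounds plus rat liver microsomes (0.5 mg/mL final) and NADPH (0.5 mg/mL final). Incubation 16 h at 37 C; beta-lactamase reporter read by LiveBLAzer fluorescence after 2 h at room temperature.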
Experiment [17] in a line: p53 small molecule agonists, cell-based qHTS assay: qHTS cell viability counter screen (AID 1963581). Note: nearly all actives have a fitted effect of over 45% in size. The essentials:
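Counter screen read by CellTiter-Glo luminescence (ATP content, 30 min at room temperature), run in the same wells as the beta-lactamase reporter read. HCT-116 p53RE-bla cells saw compounds for 16 h at 37 C.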

Experiment [18] is described as follows: p53 small molecule agonists, cell-based qHTS assay (AID 1963582; active = well fitted activation curve with a large enough effect in the signal ratio in the repeat runs, not every such curve was filed as active; the % refers to the signal ratio). Put shortly: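 Read-out is beta-lactamase FRET fluorescence after 2 h at room temperature with LiveBLAzer B/G substrate. p53 response element-bla cells were treated 16 h at 37 C with compounds in DMSO, added 5 h after seeding.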
A short description of experiment [19]: cAMP Responsive Elements (CRE) small molecule antagonists, cell-based qHTS assay (AID 1963591; active = well fitted inhibition curve with a large enough effect in the signal ratio in the repeat runs, not every such curve was filed as active; the % refers to the signal ratio). The essentials:
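Antagonist mode: compounds are added alongside the adenylyl cyclase activator NKH477 (0.25 uM final) to CRE-bla HEK293T cells for 3 h. LiveBLAzer FRET substrate, 2 h at room temperature, reports bla expression.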

The nature of experiment [20]: p53 small molecule agonists, cell-based qHTS assay with human liver microsomes (AID 1963577). Put shortly:
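p53RE-bla cells, 4,000/well, compound added after 5 h, with human liver microsomes 0.5 mg/mL and NADPH 0.5 mg/mL final; 16 h at 37 C, then LiveBLAzer 2 h RT, fluorescence.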

The values below come from PubChem BioAssay (Tox21).

Values joined by “and” are separate entries in the source; they are usually repeats but may differ in a detail not shown here. Equal entries are not always repeated. Results filed as inconclusive are left out. The source holds several records for some structures; these can differ, active in one and inactive in another. Active and inactive are the calls of the source. Unless noted, calls come from the whole dose curve.

Sequence of D(2) dopamine receptor (Homo sapiens) (P14416 whole entry, looked up): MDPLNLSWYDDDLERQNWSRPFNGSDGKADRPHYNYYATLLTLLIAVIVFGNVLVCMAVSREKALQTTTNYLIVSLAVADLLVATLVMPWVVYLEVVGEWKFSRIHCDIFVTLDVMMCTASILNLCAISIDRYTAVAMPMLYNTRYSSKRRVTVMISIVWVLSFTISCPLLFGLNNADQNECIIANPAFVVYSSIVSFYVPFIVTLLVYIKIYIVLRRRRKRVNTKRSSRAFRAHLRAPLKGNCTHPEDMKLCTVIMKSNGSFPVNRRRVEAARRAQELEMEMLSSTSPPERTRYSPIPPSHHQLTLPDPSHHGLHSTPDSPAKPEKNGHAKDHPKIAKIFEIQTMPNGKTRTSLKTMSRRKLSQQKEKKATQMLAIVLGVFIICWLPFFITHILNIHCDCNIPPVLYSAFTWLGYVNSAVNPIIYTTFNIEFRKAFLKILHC
Sequence of Gonadotropin-releasing hormone receptor (Homo sapiens) (P30968 whole entry, looked up): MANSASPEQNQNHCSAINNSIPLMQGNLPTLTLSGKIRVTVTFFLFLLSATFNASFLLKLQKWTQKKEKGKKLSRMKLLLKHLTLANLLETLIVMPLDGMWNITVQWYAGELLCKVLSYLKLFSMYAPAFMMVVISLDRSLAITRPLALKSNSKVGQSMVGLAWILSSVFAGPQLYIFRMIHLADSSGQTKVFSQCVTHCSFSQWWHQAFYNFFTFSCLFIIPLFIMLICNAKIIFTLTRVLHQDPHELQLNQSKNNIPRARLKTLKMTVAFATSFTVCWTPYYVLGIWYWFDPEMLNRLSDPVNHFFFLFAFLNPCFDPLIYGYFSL
Sequence of Beta-2 adrenergic receptor (Homo sapiens) (P07550 whole entry, looked up): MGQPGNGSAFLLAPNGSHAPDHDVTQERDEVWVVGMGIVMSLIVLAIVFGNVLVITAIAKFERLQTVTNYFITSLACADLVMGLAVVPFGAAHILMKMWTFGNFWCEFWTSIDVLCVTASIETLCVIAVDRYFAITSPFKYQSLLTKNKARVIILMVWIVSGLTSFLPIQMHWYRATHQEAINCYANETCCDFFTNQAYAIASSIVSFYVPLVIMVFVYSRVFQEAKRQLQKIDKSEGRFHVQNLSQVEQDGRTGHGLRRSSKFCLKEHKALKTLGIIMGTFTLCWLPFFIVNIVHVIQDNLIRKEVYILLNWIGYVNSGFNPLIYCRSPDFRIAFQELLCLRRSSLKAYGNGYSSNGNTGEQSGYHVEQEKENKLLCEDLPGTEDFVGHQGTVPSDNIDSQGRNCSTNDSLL
Sequence of Muscarinic acetylcholine receptor M1 (Homo sapiens) (P11229 whole entry, looked up): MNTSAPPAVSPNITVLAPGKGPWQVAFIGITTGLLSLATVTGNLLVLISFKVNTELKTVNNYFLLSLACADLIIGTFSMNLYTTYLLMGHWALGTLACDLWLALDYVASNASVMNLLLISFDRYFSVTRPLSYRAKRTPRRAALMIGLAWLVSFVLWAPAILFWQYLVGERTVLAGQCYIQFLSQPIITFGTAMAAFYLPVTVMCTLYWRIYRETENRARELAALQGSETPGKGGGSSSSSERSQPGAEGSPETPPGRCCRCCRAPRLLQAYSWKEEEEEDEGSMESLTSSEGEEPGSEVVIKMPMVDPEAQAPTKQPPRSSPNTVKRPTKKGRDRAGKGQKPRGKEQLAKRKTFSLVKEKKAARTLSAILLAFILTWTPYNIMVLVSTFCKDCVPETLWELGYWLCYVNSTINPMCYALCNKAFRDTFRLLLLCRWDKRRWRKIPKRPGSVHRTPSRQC
Sequence of 5-hydroxytryptamine receptor 2A (Homo sapiens) (P28223 whole entry, looked up): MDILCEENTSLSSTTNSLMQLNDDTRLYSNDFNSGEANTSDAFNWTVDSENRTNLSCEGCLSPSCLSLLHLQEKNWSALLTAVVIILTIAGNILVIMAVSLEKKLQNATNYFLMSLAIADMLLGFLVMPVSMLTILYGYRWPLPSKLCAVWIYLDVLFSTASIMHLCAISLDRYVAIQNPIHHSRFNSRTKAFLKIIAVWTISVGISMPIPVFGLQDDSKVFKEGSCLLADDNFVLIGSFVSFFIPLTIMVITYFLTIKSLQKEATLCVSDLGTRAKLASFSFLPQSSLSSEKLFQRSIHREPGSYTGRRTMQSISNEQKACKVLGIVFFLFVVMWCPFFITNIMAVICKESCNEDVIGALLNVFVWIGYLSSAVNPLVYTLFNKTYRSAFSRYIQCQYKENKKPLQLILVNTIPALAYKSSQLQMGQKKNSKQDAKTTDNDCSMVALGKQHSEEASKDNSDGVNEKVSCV

`CCCC(=O)O`: the Potency entry in experiment [1], in experiment [2], in experiment [3], in experiment [4], in experiment [5] and in experiment [6] was “inactive” each time. In addition, the Potency entry in experiment [7], in experiment [8], in experiment [9], in [10], in experiment [11] and in experiment [12] was “inactive” each time. The Potency result in [13], in [14] and in experiment [15] was “inactive” throughout.

With `Cc1ccc2c(n1)Oc1ccc(C(C)C(=O)OCC(=O)N(C)C)cc1C2` (stereo not drawn), the Potency result in experiment [1], in experiment [2], in experiment [3], in experiment [16], in experiment [5] and in experiment [6] was “inactive” each time. The Potency result in [17], in experiment [18], in [7], in [8], in [9] and in experiment [10] was “inactive” each time. Moreover, the Potency result in experiment [11], in experiment [19], in [12], in experiment [13], in [14] and in [15] was “inactive” in each case.

Regarding `CCCCCCCCCCCCN`, the Potency entry in experiment [1] is “inactive and 30.6 µM (active)”; in experiment [5], “inactive and 40.8 µM (active)”; in experiment [7] it was 5.94 µM (active) and inactive; in experiment [8] it was 24.5 µM (active) and inactive; in experiment [10], “inactive and 24.5 µM (active)”; in [15], “inactive and 43.3 µM (active)”. In addition, the Potency entry in experiment [2], in [4], in experiment [20], in [16], in experiment [6] and in experiment [17] was “inactive” throughout. Further, the Potency entry in experiment [18], in experiment [9], in experiment [11], in experiment [12], in [13] and in experiment [14] was “inactive” throughout.

In the case of `Cc1cccc2n[nH]nc12`, the Potency entry in experiment [1], in experiment [2], in experiment [3], in experiment [4], in experiment [16] and in experiment [5] was “inactive” each time. Further, the Potency result in experiment [6], in experiment [17], in [18], in [7], in experiment [8] and in [9] was “inactive” in each case. Besides, the Potency entry in experiment [10], in [11], in experiment [19], in experiment [12], in [13] and in experiment [14] was “inactive” throughout. In addition, the Potency entry in [15] was “inactive”.

On to `OCCc1ccccc1`, for which the Potency result in [1], in experiment [2], in [4], in experiment [20], in experiment [16] and in [5] was “inactive” in each case. Besides, the Potency result in experiment [6], in [17], in [18], in experiment [7], in [8] and in experiment [9] was “inactive” in each case. Further, the Potency result in [10], in experiment [11], in experiment [19], in [13] and in [14] was “inactive” each time.

For `CC(=O)c1ccccn1`, the Potency entry in [1], in experiment [2], in experiment [4], in experiment [20], in experiment [16] and in experiment [5] was “inactive” each time. The Potency result in [6], in experiment [17], in experiment [18], in [7], in experiment [8] and in experiment [9] was “inactive” throughout. Moreover, the Potency result in [10], in experiment [11], in experiment [19] and in experiment [14] was “inactive” throughout.
